We go through seven compounds from PubChem BioAssay (Tox21).

Assay [1] in a line: Nuclear factor erythroid 2-related factor 2/antioxidant responsive element (Nrf2/ARE) small molecule agonists: qHTS cell viability counter screen in human keratinocytes (AID 1919968; active = well fitted curve in the direction sought with a large enough effect in the repeat runs; an effect the other way counts as inactive or inconclusive; also: nearly all actives have a fitted effect of over 55% in size). The method in brief:
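Cells of the KeratinoSens line were plated at 1,500 per well and left for 5 h before compound transfer from DMSO stocks. After a 23 h incubation (37 C, 5% CO2), CellTiter-Fluor was added. Signal was taken as fluorescence intensity 1 h later.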

A short description of assay [2]: Nuclear factor erythroid 2-related factor 2/antioxidant responsive element (Nrf2/ARE) small molecule agonists: luciferase reporter gene qHTS assay in human keratinocytes (AID 1919969). Also: nearly all actives have a fitted effect of over 35% in size. For orientation: A reporter such as luciferase makes a cellular process visible.
Assay [3] in a line: G protein-coupled receptor (GPCR) small molecule agonists, calcium flux assay: HEK293 wild type cell line counter screen (AID 1920065). The method in brief: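 Tox21 10K compounds, 15 concentrations each in triplicate, pin-transferred in DMSO onto dye-loaded cells; kinetic read at 480/540 nm for 3 min, 1 s intervals.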
For orientation: A change in cytosolic calcium serves as a functional read-out for many receptors and channels.

Assay [4] can be described thus: p53 small molecule agonists, cell-based qHTS assay with human liver microsomes (AID 1963577). The method in brief: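 In this qHTS, p53 response-element beta-lactamase cells receive test compound together with a microsome/NADPH activating system (0.5 mg/mL final each) and are incubated 16 h at 37 C before LiveBLAzer fluorescence detection.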
For orientation: Quantitative high-throughput screening tests each substance at several concentrations.

The nature of assay [5]: p53 small molecule agonists, cell-based qHTS assay with rat liver microsomes (AID 1963578). The method in brief: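 Agonist mode in p53RE-bla reporter cells, with compounds co-incubated 16 h at 37 C alongside 0.5 mg/mL rat liver microsomes and 0.5 mg/mL NADPH (final), followed by a 2 h LiveBLAzer detection step.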
Assay [6] can be described thus: p53 small molecule agonists, cell-based qHTS assay with rat liver microsomes: qHTS cell viability counter screen (AID 1963580). Also: nearly all actives have a fitted effect of over 45% in size. The method in brief:
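Luminescent ATP readout (CellTiter-Glo, 30 min at room temperature) reports viability of p53RE-bla HCT-116 cells after 16 h at 37 C with test compounds under metabolic activation by rat liver microsomes and NADPH at 0.5 mg/mL final each.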

The nature of assay [7]: p53 small molecule agonists, cell-based qHTS assay: qHTS cell viability counter screen (AID 1963581). Also: nearly all actives have a fitted effect of over 45% in size. Put shortly:
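ATP content measured by luminescence in HCT-116 p53RE-bla cells treated 16 h at 37 C, same wells as the reporter screen.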

The nature of assay [8]: p53 small molecule agonists, cell-based qHTS assay (AID 1963582; active = well fitted activation curve with a large enough effect in the signal ratio in the repeat runs, not every such curve was filed as active; the % refers to the signal ratio). The method in brief:
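16 h compound exposure (37 C) of p53 response element–bla cells, preceded by 5 h recovery at 37 C/5% CO2; read-out via LiveBLAzer B/G FRET substrate, 2 h RT, fluorescence intensity.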

In assay [9] the target is 5-hydroxytryptamine receptor 2A (Homo sapiens) (UniProt P28223). Briefly: 5-hydroxytryptamine receptor 2A (HTR2A) small molecule antagonists, cell-based qHTS assay (AID 1963586). Also: nearly all actives have a fitted effect of over 45% in size. The method in brief:
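CHO cells stably expressing human HTR2A were plated for 18 h at 37 C, then loaded with calcium dye for 1 h. Compounds were preincubated 5 min at room temperature before DOI (4 nM solution) was added. Kinetic fluorescence was read for 3 min.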

The target is the same in assay [10]. Briefly: 5-hydroxytryptamine receptor 2A (HTR2A) small molecule agonists, cell-based qHTS assay (AID 1963587). Also: nearly all actives have a fitted effect of over 30% in size. Also: potency is read from the fitted curve at half-maximal effect. Put shortly:
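HTR2A-CHO cells, plated 18 h at 37 C/5% CO2, dye-loaded 1 h at 37 C; compounds in DMSO added by pin tool (agonist mode). Intracellular calcium flux read as kinetic fluorescence on FDSS over 2 min at 1 s intervals.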

For assay [11], the target named is Muscarinic acetylcholine receptor M1 (Homo sapiens) (UniProt P11229). Briefly: Cholinergic receptor muscarinic 1 (CHRM1) small molecule antagonists, cell-based qHTS assay (AID 1963588). Also: nearly all actives have a fitted effect of over 40% in size. The method in brief: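 Compounds were tested at 15 concentrations in three independent runs. Dye-loaded CHRM1-CHO cells were exposed 5 min at room temperature before stimulation by acetylcholine added at 50nM. Intracellular calcium was read kinetically on FDSS for 3 min.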
Sequence of Muscarinic acetylcholine receptor M1 (Homo sapiens) (P11229 whole entry, looked up): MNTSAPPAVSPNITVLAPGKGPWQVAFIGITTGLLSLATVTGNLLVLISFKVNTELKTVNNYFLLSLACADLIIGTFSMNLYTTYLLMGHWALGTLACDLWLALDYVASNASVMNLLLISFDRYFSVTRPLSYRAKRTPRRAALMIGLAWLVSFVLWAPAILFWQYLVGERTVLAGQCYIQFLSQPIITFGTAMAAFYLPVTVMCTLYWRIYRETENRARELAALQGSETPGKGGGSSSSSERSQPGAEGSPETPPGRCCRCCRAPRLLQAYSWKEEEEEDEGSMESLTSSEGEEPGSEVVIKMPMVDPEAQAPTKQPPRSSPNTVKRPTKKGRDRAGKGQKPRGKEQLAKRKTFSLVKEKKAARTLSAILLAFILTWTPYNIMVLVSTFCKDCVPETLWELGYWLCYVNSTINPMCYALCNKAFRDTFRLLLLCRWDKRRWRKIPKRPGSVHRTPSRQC

Assay [12] has the same target. Description: Cholinergic receptor muscarinic 1 (CHRM1) small molecule agonists, cell-based qHTS assay (AID 1963589). Also: nearly all actives have a fitted effect of over 35% in size. Put shortly: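 Homogeneous fluorescence calcium flux, agonist mode. Human M1-expressing CHO cells; compound dosed at 15 concentrations, three independent runs; signal sampled every 1 sec.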
Assay [13] can be described thus: cAMP Responsive Elements (CRE) small molecule agonists, cell-based qHTS assay (AID 1963590). The method in brief: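 HEK 293T cells stably bearing CRE-bla were plated at 2,000 cells per well and rested 18 h. Compounds, positive controls or DMSO were added for 3 h at 37 C. LiveBLAzer B/G substrate was then loaded for 2 h at room temperature.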
Assay [14] can be described thus: cAMP Responsive Elements (CRE) small molecule antagonists, cell-based qHTS assay (AID 1963591; active = well fitted inhibition curve with a large enough effect in the signal ratio in the repeat runs, not every such curve was filed as active; the % refers to the signal ratio). Put shortly:
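First, CRE-bla HEK293T cells settled 18 h at 37 C. Next, compound and 0.25 uM final NKH477 were applied for 3 h. Last, LiveBLAzer B/G substrate was loaded for 2 h at room temperature.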

Assay [15] has as its target Beta-2 adrenergic receptor (Homo sapiens) (UniProt P07550). Description: Adrenergic beta2 receptor (ADRB2) small molecule antagonists, cell-based qHTS assay (AID 1963592). Also: series mostly up to about 92 µM; nearly all actives have a fitted effect of over 50% in size. Put shortly: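 Assay format: CHO-ADRB2 cells, 18-20hr seeding at 37C/5% CO2, then compound plus 1nM isoproterenol agonist mix for 0.5hr RT. Homogeneous time-resolved fluorescence cAMP detection after 1hr, expressed as 665/615 nm ratio.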

In assay [16] the target is D(2) dopamine receptor (Homo sapiens) (UniProt P14416). Description: Dopamine D2 receptor (DRD2) small molecule antagonists, cell-based qHTS assay (AID 1963595; active = well fitted inhibition curve with a large enough effect in the signal ratio in the repeat runs, with a control signal flat; the % refers to the signal ratio). Put shortly: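 Antagonist mode in DRD2-HEK293 cells: after compound addition with 0.1 mM Ro20-1724, cells received quinpirole (12 nM) and NKH477 (200 nM) for 30 min at room temperature; HTRF cAMP read after 1 h detection.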
Sequence of D(2) dopamine receptor (Homo sapiens) (P14416 whole entry, looked up): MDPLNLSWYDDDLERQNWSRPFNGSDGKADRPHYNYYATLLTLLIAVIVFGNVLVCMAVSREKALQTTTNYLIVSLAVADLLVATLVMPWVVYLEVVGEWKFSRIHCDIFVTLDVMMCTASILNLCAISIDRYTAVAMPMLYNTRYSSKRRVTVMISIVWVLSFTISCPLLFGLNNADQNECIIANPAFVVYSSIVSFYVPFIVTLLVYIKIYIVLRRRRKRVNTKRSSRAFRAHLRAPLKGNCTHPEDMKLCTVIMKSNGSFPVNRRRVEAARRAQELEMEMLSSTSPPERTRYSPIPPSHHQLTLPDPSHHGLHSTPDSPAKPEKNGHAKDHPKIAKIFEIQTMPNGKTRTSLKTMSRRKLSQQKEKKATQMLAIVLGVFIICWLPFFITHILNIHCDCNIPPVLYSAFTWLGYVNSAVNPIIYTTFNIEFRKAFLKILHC

Assay [17] deals with Gonadotropin-releasing hormone receptor (Homo sapiens) (UniProt P30968). Briefly: Human gonadotropin-releasing hormone receptor (GnRHR) small molecule agonists, calcium flux assay in GnRHR-HEK293 cells (AID 1920063). Also: nearly all actives have a fitted effect of over 35% in size. The method in brief: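 Compounds dissolved in DMSO are pin-transferred onto dye-loaded GnRHR-HEK293 cells, which were seeded 18 h before at 37 C/5% CO2. Calcium signal is read as fluorescence intensity at 1 s intervals for 3 min.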
Sequence of Gonadotropin-releasing hormone receptor (Homo sapiens) (P30968 whole entry, looked up): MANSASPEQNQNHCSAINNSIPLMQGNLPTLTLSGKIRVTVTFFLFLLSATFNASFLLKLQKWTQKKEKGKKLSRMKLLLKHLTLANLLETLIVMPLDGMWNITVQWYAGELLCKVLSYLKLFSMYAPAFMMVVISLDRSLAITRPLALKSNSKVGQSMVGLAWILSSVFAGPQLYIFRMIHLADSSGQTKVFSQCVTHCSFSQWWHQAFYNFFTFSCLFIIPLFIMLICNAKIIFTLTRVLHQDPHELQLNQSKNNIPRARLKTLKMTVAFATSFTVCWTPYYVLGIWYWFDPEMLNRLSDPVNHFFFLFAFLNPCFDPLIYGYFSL

In assay [18] the target is KiSS-1 receptor (Homo sapiens) (UniProt Q969F8). Description: Human kisspeptin (KISS1R) small molecule agonists, calcium flux assay in KISS1R-HEK293 cells (AID 1920064; active = well fitted curve in the direction sought with a large enough effect in the repeat runs; an effect the other way counts as inactive or inconclusive). The method in brief: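 Cell line: HEK293, stable human KISS1R. Dye loading 1 h at 37 C after 18 h culture. Read: kinetic fluorescence, 480/540 nm, 3 min at 1 s intervals.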
Sequence of KiSS-1 receptor (Homo sapiens) (Q969F8 whole entry, looked up): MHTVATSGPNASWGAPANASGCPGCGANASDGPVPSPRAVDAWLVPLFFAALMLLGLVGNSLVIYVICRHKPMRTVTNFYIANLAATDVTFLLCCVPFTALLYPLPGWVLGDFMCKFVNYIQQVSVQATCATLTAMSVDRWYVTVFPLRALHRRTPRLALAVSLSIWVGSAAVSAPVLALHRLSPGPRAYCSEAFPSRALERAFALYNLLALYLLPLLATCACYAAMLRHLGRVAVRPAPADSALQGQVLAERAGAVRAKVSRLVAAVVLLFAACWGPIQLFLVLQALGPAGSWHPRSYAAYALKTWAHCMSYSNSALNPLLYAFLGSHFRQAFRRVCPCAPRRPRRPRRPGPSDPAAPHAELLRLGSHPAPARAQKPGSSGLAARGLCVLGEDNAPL
Assay [19] in a line: p53 small molecule agonists, cell-based qHTS assay with human liver microsomes: qHTS cell viability counter screen (AID 1963579). Also: nearly all actives have a fitted effect of over 45% in size. Also: potency is read from the fitted curve at half-maximal effect. The method in brief:
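Metabolically activated exposure: compounds, human liver microsomes and NADPH (0.5 mg/mL final apiece) were added to p53RE-bla cells seeded 5 h earlier, left 16 h at 37 C, and then assessed for viability by CellTiter-Glo luminescence.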

The target of assay [20] is D(2) dopamine receptor (Homo sapiens) (UniProt P14416). Description: Dopamine D2 receptor (DRD2) small molecule agonists, cell-based qHTS assay (AID 1963594). Also: nearly all actives have a fitted effect of over 35% in size. The method in brief: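 HEK293 cells stably expressing DRD2 were cultured 24 h at 37 C, then given Ro20-1724 (0.1 mM final) and compounds for 10 min at room temperature. NKH477 (200nM) was then added for 30 min. cAMP was read by HTRF.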

Unmarked numbers belong to inactive results. Records with an inconclusive call do not appear. The source made the active and inactive calls. Unless noted, calls follow the shape of the full dose curve.

Sequence of Beta-2 adrenergic receptor (Homo sapiens) (P07550 whole entry, looked up): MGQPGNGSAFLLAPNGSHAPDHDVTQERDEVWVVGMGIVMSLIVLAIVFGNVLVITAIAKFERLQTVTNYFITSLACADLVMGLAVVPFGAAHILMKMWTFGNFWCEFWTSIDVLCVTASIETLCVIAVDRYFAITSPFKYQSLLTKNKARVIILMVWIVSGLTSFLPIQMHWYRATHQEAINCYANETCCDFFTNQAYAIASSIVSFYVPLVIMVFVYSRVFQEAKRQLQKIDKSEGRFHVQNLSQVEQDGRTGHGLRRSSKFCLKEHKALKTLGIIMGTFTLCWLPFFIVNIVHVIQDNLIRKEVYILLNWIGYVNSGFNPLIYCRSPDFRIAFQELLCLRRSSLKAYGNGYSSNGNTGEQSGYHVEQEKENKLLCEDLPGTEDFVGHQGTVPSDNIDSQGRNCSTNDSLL
Sequence of 5-hydroxytryptamine receptor 2A (Homo sapiens) (P28223 whole entry, looked up): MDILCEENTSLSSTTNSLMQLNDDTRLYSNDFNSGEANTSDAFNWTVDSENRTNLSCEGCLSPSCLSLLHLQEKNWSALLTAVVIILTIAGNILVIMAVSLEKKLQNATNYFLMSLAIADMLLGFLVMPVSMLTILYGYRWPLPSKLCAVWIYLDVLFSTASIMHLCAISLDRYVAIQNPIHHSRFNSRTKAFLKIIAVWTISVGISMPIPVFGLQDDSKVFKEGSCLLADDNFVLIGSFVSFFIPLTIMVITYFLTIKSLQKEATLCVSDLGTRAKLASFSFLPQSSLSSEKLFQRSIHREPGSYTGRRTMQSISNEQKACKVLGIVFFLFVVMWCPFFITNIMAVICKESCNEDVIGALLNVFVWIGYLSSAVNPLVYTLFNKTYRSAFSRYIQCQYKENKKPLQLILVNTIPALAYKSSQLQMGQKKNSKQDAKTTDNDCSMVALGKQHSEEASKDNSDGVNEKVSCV

As to `CCCN1CCC[C@@H]2Cc3nc(N)ncc3C[C@H]21`, the Potency entry in [1], in assay [2], in assay [3], in assay [4], in assay [5] and in assay [6] was “inactive” each time. Besides, the Potency result in assay [7], in [8], in assay [9], in [11], in assay [12] and in assay [13] was “inactive” each time. Besides, the Potency entry in [14], in assay [15] and in [16] was “inactive” each time. Moreover, the Potency in assay [10] is 8.49 µM (active).
As for `CC(C)(CCl)C(=O)Cl`, the Potency entry in assay [1], in [17], in assay [18], in assay [3], in assay [4] and in [5] was “inactive” each time. In addition, the Potency entry in [6], in assay [7], in assay [8], in assay [9], in assay [10] and in assay [11] was “inactive” in each case. The Potency result in [12], in assay [13], in assay [14], in assay [15], in [20] and in assay [16] was “inactive” each time. Besides, the Potency in assay [19] is 18.2 µM (active).
On to `SCc1ccccc1`, for which the Potency result in [1], in assay [17], in assay [18], in assay [3], in assay [4] and in assay [5] was “inactive” in each case. Moreover, the Potency result in assay [19], in assay [6], in assay [7], in assay [8], in [10] and in assay [11] was “inactive” in each case. Moreover, the Potency entry in assay [12], in assay [14], in assay [15] and in assay [16] was “inactive” throughout.
With `CCCCCC[N+](=O)[O-]`, the Potency result in assay [1], in [17], in assay [18], in assay [3], in assay [4] and in assay [5] was “inactive” each time. In addition, the Potency entry in [19], in assay [6], in assay [7], in assay [8], in assay [9] and in assay [10] was “inactive” each time. Besides, the Potency entry in assay [11], in [13], in assay [14], in assay [15], in [20] and in assay [16] was “inactive” each time.
For `O=[N+]([O-])c1ccccc1CCl`, the Potency entry in assay [1], in [17], in assay [18], in [3], in assay [4] and in [5] was “inactive” in each case. Also, the Potency entry in [19], in [6], in assay [7], in assay [8], in assay [9] and in [10] was “inactive” throughout. The Potency entry in assay [11], in assay [12], in assay [13], in assay [15], in assay [20] and in assay [16] was “inactive” in each case.
Take `CC(C)NCC(O)c1ccccc1Cl` (stereo not given): the Potency result in [1], in assay [17], in assay [18], in assay [3], in assay [4] and in [5] was “inactive” in each case. Also, the Potency entry in [19], in [6], in [7], in assay [8], in assay [14] and in assay [15] was “inactive” in each case. For the same compound, the Potency result in [20] and in assay [16] was “inactive” in each case.
For `COC1=CC(=O)O[C@@H](/C=C/c2ccccc2)C1`, the Potency entry in [1], in assay [17], in assay [18], in assay [3], in assay [4] and in assay [5] was “inactive” in each case. The Potency entry in assay [19], in assay [6], in assay [7], in assay [8], in assay [9] and in assay [11] was “inactive” in each case. Moreover, the Potency entry in assay [15] and in assay [20] was “inactive” each time.
